Each structure is given as a SMILES string. Records with an inconclusive call do not appear. A call without a number means that no potency is given here. Active and inactive are the calls of the source. Calls follow the shape of the dose curve; as a rule, active = well fitted inhibition curve with a large enough effect; inconclusive = small, poorly fitted or top-dose-only effect; inactive = flat fitted curve, though single readings scatter.
Potency is read from the fitted curve at half-maximal effect.

For this test, the target named is Calcium and integrin-binding protein 1 (Homo sapiens) (UniProt Q99828). Put plainly: Primary qHTS for Identification of Calcium Integrin Binding Protein 1 (CIB1) Competitor (AID 1508620). The conditions noted are these: CIB1-GST / FITC-alphaIIb peptide fluorescence polarization; series mostly up to 114 µM. A digest of the protocol: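 CIB1-GST (1 uM final) and compound incubated 15 min at room temperature before adding FITC-alphaIIb peptide tracer (100 nM final). Competition for binding read by fluorescence polarization (ex 480, em 540) after another 15 min at room temperature.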
Calcium and integrin-binding protein 1 (Homo sapiens), sequence (Q99828 whole entry, looked up): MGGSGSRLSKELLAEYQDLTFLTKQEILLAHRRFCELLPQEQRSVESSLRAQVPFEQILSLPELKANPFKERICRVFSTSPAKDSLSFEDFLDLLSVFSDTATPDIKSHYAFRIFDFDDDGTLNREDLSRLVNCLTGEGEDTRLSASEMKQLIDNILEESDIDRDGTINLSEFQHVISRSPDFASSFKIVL
A general note: qHTS replaces the single test concentration by a dilution series.
`C/C=C(\C)C(=O)OC1C(C)C2(O)C(C=C(CO)CC3(O)C(=O)C(C)=CC32)C2C(C)(C)C12OC(=O)C(C)C` (stereo not drawn): the Potency entry is “inactive”.
The entry for `Cc1nnc(C[C@@H]2C=C(c3ccc(Cl)cc3)c3ccccc3-n3c(C)nnc32)o1` is “inactive”; for `COc1ccc(C(=O)O[C@H]2C=COC=C3C=C4C(=O)N(C)C(=S)C(=O)N4[C@@H]32)cc1Oc1cc(C=O)ccc1O` it is 22.4 µM (active); for `O=C(Nc1cccc(C(F)(F)F)c1)Nc1ccc(Br)cc1-c1nn[nH]n1` it is “inactive”.
On to `COc1cc2c(cc1OC(C)C)[C@H](c1ccc(Cl)cc1)N(c1ccc(N(C)CC3CCC(N4CCN(C)C(=O)C4)CC3)cc1)C(=O)C2` (stereo partly drawn), for which the Potency entry was “inactive”.
The entry for `COc1cc2c(c(OC)c1CC=C(C)C)C[C@H](c1ccc(O)c(CC=C(C)C)c1O)CO2` is “inactive”; for `C=C1CCC2C(C)(C(=O)O)CCCC2(C)C1CCC1=CCOC1=O` (stereo not drawn) it is “inactive”; for `CN1CCN(c2ccc(Nc3cc(-c4cccc(-n5ccc6cc(C7CC7)cc(F)c6c5=O)c4CO)cn(C)c3=O)nc2)CC1` it is “inactive”.
`C=C1C(=O)OC2/C=C(\CO)CC/C=C(\C=O)C(OC)C(OC(=O)C(C)CC)C12` (stereo not drawn): the Potency result was “inactive”.
In the case of `CC(=O)OCC(=O)[C@@]12O[C@@H]1C[C@H]1[C@@H]3CC=C4C[C@@H](O)CC[C@]4(C)[C@H]3CC[C@@]12C` it was “inactive”; in that of `CC(=O)O[C@H]1C[C@H](OC(C)=O)[C@]2(C)[C@H](CC[C@@]34O[C@@H]3C3=C(C)C(=O)O[C@@H]3C[C@H]42)C1(C)C`, “inactive”; in that of `CC(CCC1(O)OC2CC3C4CC=C5CC(O[C@@H]6O[C@H](CO)[C@@H](O[C@@H]7O[C@@H](C)[C@H](O)[C@@H](O)[C@H]7O)[C@H](O)[C@H]6O[C@@H]6O[C@@H](C)[C@H](O)[C@@H](O)[C@H]6O)CCC5(C)C4CCC3(C)C2C1C)CO[C@@H]1O[C@H](CO)[C@@H](O)[C@H](O)[C@H]1O` (stereo partly drawn), “inactive”.
For the molecule `FC(F)(F)c1ccc(CNc2ccc(Cc3c[nH]c4ncc(Cl)cc34)cn2)cn1`, the Potency entry was “inactive”.
Regarding `Cc1ccc(C)c(NS(=O)(=O)c2cc(C(=O)Nc3ccccc3-c3ccccc3)ccc2C)c1`, the Potency entry was “inactive”.
`CC(=O)OC1CC(C)C2(CCC3(CC(=O)OC3O)O2)C2(C)CCCC(C)(C)C12` (stereo not drawn): the Potency entry is “inactive”.
Take `COC(=O)C[C@H]1[C@]2(C)C3=C(C)[C@H](c4ccoc4)C[C@H]3O[C@@H]2[C@H](O)C2[C@](C)(C(=O)OC)C=CC(=O)[C@@]21C` (stereo partly drawn): the Potency result is “inactive”.
The entry for `C=C1CC[C@@H]2[C@](C)(CO)[C@H](O)CC[C@@]2(C)[C@@H]1C/C=C1/C(=O)OCC1OC(=O)/C(=C/CO)C(O)C[C@@H]1C(=C)CC[C@@H]2[C@](C)(CO)[C@H](O)CC[C@]21C` (stereo partly drawn) is “inactive”; for `C=C1C(=O)OC2/C=C(/C)C3=CC(=O)C(C)(CC(OC(=O)/C(C)=C/COC(C)=O)C12)O3` (stereo not drawn) it is “inactive”; for `CC(C)C[C@H](CO)Nc1nc(S[C@@H](C)c2ccccc2)nc2nc(N)sc12` it is “inactive”.
For the molecule `Cc1cccc(N2CCN(C(=O)c3cc(S(=O)(=O)N(C)C)ccc3N3CCCC3)CC2)c1C`, the Potency result was “inactive”.
The entry for `C[C@@H](NC(=O)[C@H](O)c1cc(F)cc(F)c1)C(=O)N[C@@H]1C(=O)N(C)c2ccccc2-c2ccccc21` is “inactive”; for `C=CC(C)(O)CC[C@@H]1[C@@]2(C)CCCC(C)(C)C2CC[C@@]1(C)O` (stereo partly drawn) it is “inactive”.
Regarding `C[C@@H]1O[C@@H](O[C@H]2[C@@H]3C=CO[C@@H](O[C@@H]4O[C@H](CO)[C@@H](O)[C@H](O)[C@H]4O)[C@@H]3[C@@]3(CO)O[C@@H]23)[C@H](O)[C@H](OC(=O)/C=C/c2ccccc2)[C@H]1O`, the Potency result was “inactive”.
For `O=C(Nc1ccc2[nH]nc(-c3ccncc3)c2c1)[C@@H]1CCN(CC(=O)N2CCN(c3ccc(-c4ncccn4)cc3)CC2)C1`, the Potency result is “inactive”.
`CCCCCCOC(=O)/N=C(\N)c1ccc(NCc2nc3cc(C(=O)N(CCC(=O)OCC)c4ccccn4)ccc3n2C)cc1`: the Potency result was “inactive”.
The entry for `C=C1C(OC2OC(CO)C(O)C(O)C2O)CC2C(C)(C)C(O)CCC2(C)C1CC/C(C)=C\COC(=O)CC(=O)O` (stereo not drawn) is “inactive”; for `CC1(C)CC[C@]2(C(=O)O)[C@H](O)C[C@]3(C)C(=CCC4[C@@]5(C)CC[C@H](O[C@@H]6O[C@H](CO[C@@H]7OC[C@H](O)[C@H](O)[C@H]7O[C@@H]7OC[C@H](O)[C@H](O)[C@H]7O)[C@@H](O)[C@H](O)[C@H]6O)C(C)(C)C5CC[C@]43C)[C@@H]2C1` (stereo partly drawn) it is “inactive”; for `COc1cc(O)cc(/C=C/c2cccc(O)c2)c1` it is “inactive”.
The entry for `O=C(N[C@H]1CCC[C@H](CO)C1)C1CCN(c2nc3cc(Cl)c(-c4ccc(Cl)cc4)cc3o2)CC1` is “inactive”; for `C[C@@H](NC(=O)c1ccc(C#Cc2cccc(F)c2)cn1)C(C)(C)O` it is “inactive”.
In the case of `O=C(Cc1c(F)cccc1F)Nc1cc(OCc2ccc(Cl)cc2)ccn1` it was “inactive”; in that of `O=C(NCCCCCCCCNC(=O)C(Cl)Cl)C(Cl)Cl`, “inactive”; in that of `C[C@@H]1COCCN1c1cc(=O)n2c(n1)N(Cc1cncc(Cl)c1)[C@H](C(F)(F)F)CC2`, “inactive”.
On to `O=C(NCc1nc2ccccc2c(=O)n1-c1ccc(F)cc1)Nc1ccc(Cl)c(C(F)(F)F)c1`, for which the Potency result is “inactive”.
In the case of `COC1C=C(C)C(O)(CO)C2(C)CCCC(C)(C)C12` (stereo not drawn), the Potency entry is “inactive”.
In the case of `C/C=C(/C)C(=O)O[C@@H]1C[C@@H](OC(=O)CC(C)C)C2(C)C3C(=O)C=C(C)C2C3C1(C)C` (stereo partly drawn) it was “inactive”.
On to `Cc1cc(C)c(S(=O)(=O)n2cc(C)cc2C)c(C)c1`, for which the Potency entry was “inactive”.
The entry for `CC(=O)OC1CC(O)(C(C)C)C2C(OC(=O)c3ccc(O)cc3)C=C(C)C(=O)CC12C` (stereo not drawn) is “inactive”.

The values above are taken from PubChem BioAssay (NCATS).
